Consider 1 compound from PubChem BioAssay AID463117 (University of Pittsburgh Molecular Library Screening Center, 2010).

A short description of this test: inhibitors of zVAD-triggered necroptosis in L929, confirmation, L929 cells, duplicate runs (AID 463117).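 Also: 0% = cells with zVAD alone and 100% = vehicle cells without zVAD.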 As to conditions: L929 zVAD-induced necroptosis rescue, ATP luminescence, 24 h; at 10 µM; active compounds read high.

The structures appear in SMILES notation. This is one part of the list. Active and inactive are the calls of the source.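 The calls were made as follows: active = mean protection from necroptosis of at least 50% over duplicate tests; inactive = mean protection below 50%.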

`COC(=O)N1C(c2ccccc2)C1c1ccccc1` (stereo unspecified): the activation (protection from necroptosis) was 91.7% (active).
